Results published in the supplement of paper PMC10849652.
About 7,900 targets were measured; listed, in parts, are those with a hit and a random draw of the rest. About 0.6% of all pairs of compound and target were hits.

Each target was assayed with CN(C)CC(=O)Nc1ccc2[nH]c(=O)c3ccccc3c2c1 (assay: log2 fold change, soluble protein after heating vs DMSO (PISA); higher = thermal stabilisation; K562 cells, 10 uM, 30 min; active = over 0.2 and 3.5 SD of the protein, either way, in both replicates (recomputed)).
In short: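 Thermal stability values are relative to control samples and come from duplicates. They are expressed as log2 fold changes. For measurement, K562 cells (2×10^6 cells/mL) received 10 μM compound for 30 min, and aliquots were heated for 3 min over 48°C-58°C, pooled, and extracted at 4°C in PBS with 0.5% NP-40. Soluble protein, the supernatant after 21,000xg for 90 min, was quantified by TMTpro 16plex LC-MS/MS with equalised channel sums.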

UniProt Q8N357, sequence (Q8N357 whole entry, looked up): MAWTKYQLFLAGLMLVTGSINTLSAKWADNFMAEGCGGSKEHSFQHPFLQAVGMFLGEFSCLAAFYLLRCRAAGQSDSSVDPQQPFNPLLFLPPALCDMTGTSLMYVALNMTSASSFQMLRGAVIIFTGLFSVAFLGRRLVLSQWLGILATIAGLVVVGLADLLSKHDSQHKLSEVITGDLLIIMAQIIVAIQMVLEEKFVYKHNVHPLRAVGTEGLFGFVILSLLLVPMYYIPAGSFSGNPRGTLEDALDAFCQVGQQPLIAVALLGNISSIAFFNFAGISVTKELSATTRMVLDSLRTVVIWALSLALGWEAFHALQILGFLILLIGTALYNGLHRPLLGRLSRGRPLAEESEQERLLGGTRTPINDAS
UniProt Q969G3, sequence (Q969G3 whole entry, looked up): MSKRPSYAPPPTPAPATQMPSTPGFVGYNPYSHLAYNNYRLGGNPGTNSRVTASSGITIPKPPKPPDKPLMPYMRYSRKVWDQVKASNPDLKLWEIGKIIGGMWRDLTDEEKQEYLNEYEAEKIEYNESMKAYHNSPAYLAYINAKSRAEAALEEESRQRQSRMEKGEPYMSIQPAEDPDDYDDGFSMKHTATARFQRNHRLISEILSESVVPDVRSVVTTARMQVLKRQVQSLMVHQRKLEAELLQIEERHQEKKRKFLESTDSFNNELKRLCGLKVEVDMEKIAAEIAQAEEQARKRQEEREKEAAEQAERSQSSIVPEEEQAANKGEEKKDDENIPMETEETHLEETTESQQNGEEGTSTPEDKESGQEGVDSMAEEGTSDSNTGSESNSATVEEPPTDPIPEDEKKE
UniProt Q15005, sequence (Q15005 whole entry, looked up): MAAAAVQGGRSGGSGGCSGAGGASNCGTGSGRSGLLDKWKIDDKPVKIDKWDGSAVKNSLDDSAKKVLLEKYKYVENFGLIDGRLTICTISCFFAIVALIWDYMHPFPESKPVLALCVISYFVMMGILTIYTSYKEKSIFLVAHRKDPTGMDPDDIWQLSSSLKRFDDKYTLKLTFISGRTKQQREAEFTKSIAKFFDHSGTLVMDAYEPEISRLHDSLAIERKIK
UniProt Q9BYN0, sequence (Q9BYN0 whole entry, looked up): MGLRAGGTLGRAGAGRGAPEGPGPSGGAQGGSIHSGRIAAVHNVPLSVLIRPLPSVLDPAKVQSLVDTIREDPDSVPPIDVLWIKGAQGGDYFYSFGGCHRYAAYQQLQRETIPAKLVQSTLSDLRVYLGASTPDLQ
UniProt Q9NVC3, sequence (Q9NVC3 whole entry, looked up): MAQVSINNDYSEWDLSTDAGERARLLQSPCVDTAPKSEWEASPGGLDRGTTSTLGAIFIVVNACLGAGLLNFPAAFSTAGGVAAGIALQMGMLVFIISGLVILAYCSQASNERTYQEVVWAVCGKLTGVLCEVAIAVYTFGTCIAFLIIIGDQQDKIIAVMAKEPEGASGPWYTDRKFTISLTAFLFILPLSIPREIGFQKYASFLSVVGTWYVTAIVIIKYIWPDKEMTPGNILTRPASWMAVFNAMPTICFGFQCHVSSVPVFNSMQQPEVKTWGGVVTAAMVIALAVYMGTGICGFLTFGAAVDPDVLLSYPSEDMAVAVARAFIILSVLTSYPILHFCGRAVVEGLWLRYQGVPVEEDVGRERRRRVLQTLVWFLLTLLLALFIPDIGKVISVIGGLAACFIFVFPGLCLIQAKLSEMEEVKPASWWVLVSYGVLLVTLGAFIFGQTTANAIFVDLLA
UniProt Q9UHD2, sequence (Q9UHD2 whole entry, looked up): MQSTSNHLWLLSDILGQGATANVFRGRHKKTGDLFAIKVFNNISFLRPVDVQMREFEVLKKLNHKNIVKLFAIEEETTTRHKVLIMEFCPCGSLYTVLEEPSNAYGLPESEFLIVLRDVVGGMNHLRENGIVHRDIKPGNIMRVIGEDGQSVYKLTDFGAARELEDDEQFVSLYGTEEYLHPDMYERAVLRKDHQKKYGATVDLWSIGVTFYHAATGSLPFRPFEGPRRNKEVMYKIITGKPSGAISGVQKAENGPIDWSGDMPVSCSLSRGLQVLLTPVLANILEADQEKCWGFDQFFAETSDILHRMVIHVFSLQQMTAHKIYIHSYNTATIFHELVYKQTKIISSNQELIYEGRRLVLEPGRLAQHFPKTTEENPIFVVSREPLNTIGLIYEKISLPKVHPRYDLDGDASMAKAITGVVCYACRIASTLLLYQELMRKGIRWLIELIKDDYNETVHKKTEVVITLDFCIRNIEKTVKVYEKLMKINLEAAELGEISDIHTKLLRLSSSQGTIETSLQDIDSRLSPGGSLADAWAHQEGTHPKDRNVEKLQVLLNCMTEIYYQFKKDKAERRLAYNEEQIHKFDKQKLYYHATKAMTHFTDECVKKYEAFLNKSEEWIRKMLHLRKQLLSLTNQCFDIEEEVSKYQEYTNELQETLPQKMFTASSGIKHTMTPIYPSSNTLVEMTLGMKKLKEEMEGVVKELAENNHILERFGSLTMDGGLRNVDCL
UniProt Q07157, sequence (Q07157 whole entry, looked up): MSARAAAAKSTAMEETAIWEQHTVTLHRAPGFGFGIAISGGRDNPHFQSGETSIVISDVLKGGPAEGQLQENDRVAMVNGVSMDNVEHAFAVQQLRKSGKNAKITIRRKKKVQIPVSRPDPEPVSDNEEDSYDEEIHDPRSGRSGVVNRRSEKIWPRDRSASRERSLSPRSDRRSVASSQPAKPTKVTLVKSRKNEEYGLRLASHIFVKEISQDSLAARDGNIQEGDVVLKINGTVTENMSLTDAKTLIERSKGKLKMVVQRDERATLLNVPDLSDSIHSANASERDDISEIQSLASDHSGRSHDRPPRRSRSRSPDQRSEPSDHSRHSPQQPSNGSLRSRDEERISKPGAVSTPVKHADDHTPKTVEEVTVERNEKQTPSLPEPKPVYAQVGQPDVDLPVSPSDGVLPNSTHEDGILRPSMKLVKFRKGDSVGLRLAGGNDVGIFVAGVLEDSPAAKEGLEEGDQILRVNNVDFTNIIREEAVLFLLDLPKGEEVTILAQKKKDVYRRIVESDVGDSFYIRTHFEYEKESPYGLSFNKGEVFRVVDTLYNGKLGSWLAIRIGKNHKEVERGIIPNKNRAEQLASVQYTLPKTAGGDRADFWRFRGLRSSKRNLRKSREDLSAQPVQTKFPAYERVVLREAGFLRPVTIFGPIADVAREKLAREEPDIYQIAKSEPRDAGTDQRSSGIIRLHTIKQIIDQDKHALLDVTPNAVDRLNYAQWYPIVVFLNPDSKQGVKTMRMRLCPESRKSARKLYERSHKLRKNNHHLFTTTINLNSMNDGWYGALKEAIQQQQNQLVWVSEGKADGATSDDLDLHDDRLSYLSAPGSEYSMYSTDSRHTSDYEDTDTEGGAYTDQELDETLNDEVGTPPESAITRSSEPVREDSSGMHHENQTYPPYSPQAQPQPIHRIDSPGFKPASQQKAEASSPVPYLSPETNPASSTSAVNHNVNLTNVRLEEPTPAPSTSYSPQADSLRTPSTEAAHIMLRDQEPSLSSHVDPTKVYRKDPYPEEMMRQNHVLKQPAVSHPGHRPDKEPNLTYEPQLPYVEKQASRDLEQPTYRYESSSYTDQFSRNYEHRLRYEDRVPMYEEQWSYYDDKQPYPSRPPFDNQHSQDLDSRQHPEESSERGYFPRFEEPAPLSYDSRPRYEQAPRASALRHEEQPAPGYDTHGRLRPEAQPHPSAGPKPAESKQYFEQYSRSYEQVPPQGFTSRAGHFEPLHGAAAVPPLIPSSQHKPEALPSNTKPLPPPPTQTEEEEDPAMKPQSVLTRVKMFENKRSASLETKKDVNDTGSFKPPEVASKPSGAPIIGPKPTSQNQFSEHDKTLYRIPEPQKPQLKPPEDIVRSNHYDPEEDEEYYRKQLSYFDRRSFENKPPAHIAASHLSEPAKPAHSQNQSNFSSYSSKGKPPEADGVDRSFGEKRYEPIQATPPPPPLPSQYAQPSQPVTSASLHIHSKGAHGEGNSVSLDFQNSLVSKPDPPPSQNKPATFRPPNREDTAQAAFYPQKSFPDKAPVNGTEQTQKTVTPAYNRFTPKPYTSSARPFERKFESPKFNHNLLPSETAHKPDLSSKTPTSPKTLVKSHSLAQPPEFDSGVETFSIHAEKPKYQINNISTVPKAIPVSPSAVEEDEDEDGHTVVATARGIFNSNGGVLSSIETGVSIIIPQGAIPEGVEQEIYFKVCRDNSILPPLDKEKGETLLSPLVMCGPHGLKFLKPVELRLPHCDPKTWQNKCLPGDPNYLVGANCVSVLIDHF
UniProt Q9NRS6, sequence (Q9NRS6 whole entry, looked up): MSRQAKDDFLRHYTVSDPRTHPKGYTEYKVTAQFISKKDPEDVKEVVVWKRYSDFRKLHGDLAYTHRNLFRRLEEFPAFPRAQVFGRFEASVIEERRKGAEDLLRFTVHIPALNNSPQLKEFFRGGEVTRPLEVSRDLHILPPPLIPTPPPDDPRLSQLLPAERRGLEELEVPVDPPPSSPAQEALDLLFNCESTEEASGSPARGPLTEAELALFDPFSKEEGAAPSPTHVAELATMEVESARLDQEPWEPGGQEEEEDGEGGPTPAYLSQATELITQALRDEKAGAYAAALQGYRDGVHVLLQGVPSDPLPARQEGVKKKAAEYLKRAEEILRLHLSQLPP
UniProt Q9Y6I9, sequence (Q9Y6I9 whole entry, looked up): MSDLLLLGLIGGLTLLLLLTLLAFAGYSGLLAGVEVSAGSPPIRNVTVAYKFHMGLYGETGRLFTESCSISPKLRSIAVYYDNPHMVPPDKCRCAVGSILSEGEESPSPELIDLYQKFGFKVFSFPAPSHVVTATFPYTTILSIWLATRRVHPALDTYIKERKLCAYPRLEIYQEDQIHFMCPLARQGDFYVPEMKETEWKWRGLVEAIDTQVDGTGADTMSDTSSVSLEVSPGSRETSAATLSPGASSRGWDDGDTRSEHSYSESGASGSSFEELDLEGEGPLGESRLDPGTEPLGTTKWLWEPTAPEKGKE
UniProt Q8N5G0, sequence (Q8N5G0 whole entry, looked up): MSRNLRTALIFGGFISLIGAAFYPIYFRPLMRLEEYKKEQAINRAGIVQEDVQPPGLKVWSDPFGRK

log2 fold change, inactive:
SYNE2 isoform 2 (UniProt Q8WXH0) -0.044
TBK1 (UniProt Q9UHD2) -0.033
SLC38A7 (UniProt Q9NVC3) -0.123
TENT5C (UniProt Q5VWP2) 0.031
SRXN1 (UniProt Q9BYN0) 0.046
SLC29A3 (UniProt Q9BZD2) 0.002
SMARCE1 (UniProt Q969G3) -0.036
SRC isoform 2 (UniProt P12931) -0.032
SLC39A11 (UniProt Q8N1S5) -0.062
TBC1D15 isoform 3 (UniProt Q8TC07) 0.031
SNX15 (UniProt Q9NRS6) -0.045
SPPL2B (UniProt Q8TCT7) 0.035
SMIM20 isoform 2 (UniProt Q8N5G0) 0.007
SRSF9 (UniProt Q13242) -0.106
SLC35F6 (UniProt Q8N357) 0.034
TBC1D20 isoform 3 (UniProt Q96BZ9) 0.04
TEX264 (UniProt Q9Y6I9) 0.098
SPCS2 (UniProt Q15005) 0.038
TJP1 (UniProt Q07157) 0.012
TACC2 (UniProt O95359) -0.069
SNRPB2 (UniProt P08579) -0.063
STK26 (UniProt Q9P289) -0.033
